Active and inactive are the calls of the source.

The results in this text go back to PubChem BioAssay.

Assay [1] relates to Plasmodium falciparum Sir2 (PF13_0152, Sir2A). Briefly: Plasmodium falciparum Sir2A binding compounds – biochemical, small-molecule microarray, 635 nm fluorescence, primary screen (AID 1098).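 Also: score merges spot fluorescence intensity with its signal-to-noise ratio.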 To be noted: fluorescence 635 nm, higher = more signal.
Assay [2] is described as follows: probe aDKK1 binding to arrayed compounds – biochemical, biotinylated probe, 635/667 nm fluorescence, primary screen (AID 1099).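 Also: score merges 667nm spot fluorescence with signal to noise across triplicate slides; reference of the scale not given here.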 To be noted: small-molecule microarray, higher = more signal.
The nature of assay [3]: probe aCHRDL2 binding to arrayed compounds – biochemical, biotinylated probe, 635/667 nm fluorescence, primary screen (AID 1100). To be noted: small-molecule microarray, higher = more signal.
Assay [4] can be described thus: change in splice reporter luminescence, either direction, cell-based, HEK293, spliceosome inhibition project, primary screen (AID 1101).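 Also: HEK293 cells carrying a splicing-competent luciferase reporter gene; test concentration not given here.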 The settings on record: HEK293 splicing luciferase reporter, 24 h, higher = more signal, called active from +8 up or from −8 down. Background: In a reporter assay the amount or activity of a reporter protein is the signal.
The target in assay [5] is Fibroblast growth factor 10 (Homo sapiens) (UniProt O15520). Briefly: compounds binding fibroblast growth factor 10 – biochemical, small-molecule microarray, 635 nm fluorescence, primary screen (AID 1102). The settings on record: FGF10 binding, fluorescence 635 nm, higher = more signal.
Assay [6] concerns glycogen synthase kinase-3 (GSK3A per assay name; protocol says GSK3B). Briefly: compounds binding glycogen synthase kinase-3 – biochemical, small-molecule microarray, 635 nm fluorescence, GSK3A, primary screen (AID 1103). Also: the record names both GSK3A and GSK3B. To be noted: fluorescence 635 nm, higher = more signal.
The target of assay [7] is Epidermal growth factor receptor (Homo sapiens) (UniProt P00533). Briefly: compounds binding epidermal growth factor receptor – biochemical, small-molecule microarray, 635 nm fluorescence, primary screen (AID 1104).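 Also: score merges 667 nm emission intensity with spot signal to noise over triplicate slides.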 To be noted: EGFR binding, higher = more signal.
The target in assay [8] is Follistatin-related protein 3 (Homo sapiens) (UniProt O95633). Briefly: compounds binding follistatin-related protein 3 – biochemical, small-molecule microarray, 635 nm fluorescence, primary screen (AID 1105).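 Also: score merges emission near 667 nm and signal to noise per printed spot across three slides.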 To be noted: FSTL3 binding, higher = more signal.
Assay [9] concerns the target Dickkopf-related protein 1 (Homo sapiens) (UniProt O94907). Briefly: small molecules binding DKK1 protein – biochemical, small-molecule microarray, 635 nm fluorescence scan, primary screen (AID 1106).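 Also: score merges emission near 667 nm with signal to noise over three replicate slides.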 To be noted: higher = more signal.
The test system of assay [10] is Inhibin beta A chain (activin A). Briefly: small molecules binding activin A – biochemical, small-molecule microarray, 635 nm fluorescence scan, primary screen (AID 1107).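 Also: mouse activin A protein probed at 4.33 µg/mL on printed slides; score merges bound-protein fluorescence near 667 nm with spot signal-to-noise.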 To be noted: INHBA, higher = more signal.

Sequence of Fibroblast growth factor 10 (Homo sapiens) (O15520 whole entry, looked up): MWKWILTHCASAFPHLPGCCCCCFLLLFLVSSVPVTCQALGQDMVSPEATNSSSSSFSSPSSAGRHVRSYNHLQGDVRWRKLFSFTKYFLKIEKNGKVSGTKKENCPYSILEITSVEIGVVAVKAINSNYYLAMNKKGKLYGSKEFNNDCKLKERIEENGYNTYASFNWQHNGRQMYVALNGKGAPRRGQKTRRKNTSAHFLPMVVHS
Sequence of Follistatin-related protein 3 (Homo sapiens) (O95633 whole entry, looked up): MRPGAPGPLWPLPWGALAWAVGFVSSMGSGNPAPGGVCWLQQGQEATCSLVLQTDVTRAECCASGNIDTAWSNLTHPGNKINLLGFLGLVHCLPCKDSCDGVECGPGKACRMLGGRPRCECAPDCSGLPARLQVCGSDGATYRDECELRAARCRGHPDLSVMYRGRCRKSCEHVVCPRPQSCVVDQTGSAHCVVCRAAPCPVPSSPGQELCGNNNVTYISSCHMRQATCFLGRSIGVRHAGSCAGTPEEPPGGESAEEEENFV
Sequence of Epidermal growth factor receptor (Homo sapiens) (P00533 whole entry, looked up): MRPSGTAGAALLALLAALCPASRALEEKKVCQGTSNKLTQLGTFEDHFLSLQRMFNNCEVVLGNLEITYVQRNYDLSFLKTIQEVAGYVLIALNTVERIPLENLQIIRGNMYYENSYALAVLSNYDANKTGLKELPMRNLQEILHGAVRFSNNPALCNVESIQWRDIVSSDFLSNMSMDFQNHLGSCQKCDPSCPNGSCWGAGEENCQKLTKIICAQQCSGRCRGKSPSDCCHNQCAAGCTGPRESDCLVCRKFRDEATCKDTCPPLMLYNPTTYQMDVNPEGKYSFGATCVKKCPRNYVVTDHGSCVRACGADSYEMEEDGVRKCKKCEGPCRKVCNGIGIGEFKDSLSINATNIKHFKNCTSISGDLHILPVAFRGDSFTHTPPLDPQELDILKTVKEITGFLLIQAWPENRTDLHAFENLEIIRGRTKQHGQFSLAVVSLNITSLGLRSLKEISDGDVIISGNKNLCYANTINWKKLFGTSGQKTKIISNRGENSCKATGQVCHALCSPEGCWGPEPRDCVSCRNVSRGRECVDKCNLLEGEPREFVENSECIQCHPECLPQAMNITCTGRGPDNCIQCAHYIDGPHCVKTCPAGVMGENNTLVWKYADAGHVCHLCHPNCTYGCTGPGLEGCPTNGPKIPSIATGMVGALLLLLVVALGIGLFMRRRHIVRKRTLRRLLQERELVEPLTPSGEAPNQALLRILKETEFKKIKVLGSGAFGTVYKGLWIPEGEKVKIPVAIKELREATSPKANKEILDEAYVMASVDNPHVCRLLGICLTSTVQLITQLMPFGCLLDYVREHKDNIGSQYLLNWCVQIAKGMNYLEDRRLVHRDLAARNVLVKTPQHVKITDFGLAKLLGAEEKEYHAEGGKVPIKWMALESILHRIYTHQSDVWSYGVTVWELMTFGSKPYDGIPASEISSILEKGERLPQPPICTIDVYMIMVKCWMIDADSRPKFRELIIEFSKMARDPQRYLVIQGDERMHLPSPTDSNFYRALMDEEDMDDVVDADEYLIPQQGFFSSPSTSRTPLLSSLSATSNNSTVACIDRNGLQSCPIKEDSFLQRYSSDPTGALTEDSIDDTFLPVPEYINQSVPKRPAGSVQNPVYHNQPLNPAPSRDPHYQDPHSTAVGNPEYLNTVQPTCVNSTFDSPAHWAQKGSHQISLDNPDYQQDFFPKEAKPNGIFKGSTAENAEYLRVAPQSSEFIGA
Sequence of Dickkopf-related protein 1 (Homo sapiens) (O94907 whole entry, looked up): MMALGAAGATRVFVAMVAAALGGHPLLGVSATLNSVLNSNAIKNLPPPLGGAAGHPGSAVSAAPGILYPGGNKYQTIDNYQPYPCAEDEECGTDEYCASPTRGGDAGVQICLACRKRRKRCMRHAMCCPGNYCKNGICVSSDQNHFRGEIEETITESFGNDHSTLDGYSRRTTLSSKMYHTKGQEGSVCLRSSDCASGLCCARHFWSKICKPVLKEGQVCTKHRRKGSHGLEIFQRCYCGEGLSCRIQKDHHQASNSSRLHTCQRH

Regarding `CCOC(=O)C1=CC[C@@H](c2ccccc2C(F)(F)F)N(S(=O)(=O)c2ccc(C)cc2)[C@H]1c1ccc(C#N)cc1`, the composite z-score in assay [1] is 0.668; in assay [2] it was 0.648; in assay [3], 0.276; in assay [5] it was 0.719; in assay [6], 1.2; in [7], 0.593. Also, the results for the composite z-score in assay [8], in assay [9] and in [10] were 0.772, 0.35 and 0.307, respectively. Further, the z-score in assay [4] was -0.476 (inactive).
Take `COCCOC(=O)N1C(=O)[C@@]2(c3cc(C#CC4=CCCCC4)ccc31)[C@H](c1ccc(OCCO)cc1)N1[C@H](c3ccccc3)[C@H](c3ccccc3)OC(=O)[C@H]1[C@@H]2C(=O)N1CCN(c2ncccn2)CC1`: the composite z-score in assay [1] came out at 0.28; in assay [2], 0.0367; in assay [3], 0.262; in assay [5] it was 1.34; in [6], 1.3; in [7] it was 0.494. The composite z-score in [8] came to 0.866; in assay [9], 0.605; in [10], 0.783. Further, in assay [4], the z-score was 0.515 (inactive).
As for `CC[C@H]1C2=C3C(CC[C@H]4C(OCc5ccc(F)cc5C(F)(F)F)OC[C@](C)([C@@H]34)N(C(=O)OC(C)(C)C)C2)C(COC)C1COC` (stereo not given in full), the composite z-score in assay [1] was -0.0539; in assay [2] it was 0.222; in assay [3] it was 0.475; in [5], -0.0147; in assay [6] it was -0.652; in assay [7], -0.52. Also, the composite z-score in assay [8] was 0.269; in assay [9], -0.384; in assay [10] it was 0.561. The z-score in assay [4] was 0.477 (inactive).
With `COC(=O)[C@@]1(Cc2ccccc2)[C@H]2c3cc(C(=O)N(C)C)n(Cc4c(CO)[nH]cc(C)c4=O)c3C[C@H]2CN1C(=O)c1ccccc1`, the composite z-score in [1] is 0.42; in assay [2], 0.183; in assay [3], 0.528; in [5], 0.422; in [6], -0.0088; in assay [7], -0.0555. Also, the results for the composite z-score in assay [8], in [9] and in assay [10] were -0.237, -0.296 and 1.1, respectively. Besides, the z-score in assay [4] was 1.06 (inactive).
In the case of `C=CC1c2cc(O)c(OC)cc2CCN1Cc1cc2c(cc1Br)OCO2` (stereo not given), the composite z-score in [1] was 1.59; in [2], 0.276; in assay [3] it was 1.04; in assay [5], -0.0398; in assay [6], -0.277; in [7] it was 0.0492. In addition, the figures for the composite z-score in assay [8], in [9] and in assay [10] were 0.327, 0.565 and 1.9, respectively. Besides, the z-score in assay [4] is 0.203 (inactive).
With `O=C(CS)NCCCCCNC(=O)[C@@H]1C[C@@H]2C(=O)N3CCC[C@H]3C(=O)N2[C@@H]1c1cccc(OCCO)c1`, the composite z-score in assay [1] was 1.47; in assay [2] it was -0.137; in assay [3] it was 0.468; in assay [5], 0.453; in [6] it was 0.649; in assay [7] it was 0.196. The composite z-score in assay [8] was -0.596; in assay [9] it was 0.292; in [10] it was -0.525. The z-score in [4] is 0.501 (inactive).
Take `O=C(NCC(F)(F)F)[C@@H]1c2ccccc2C(=O)N(Cc2ccccc2C(F)(F)F)[C@H]1c1ccc(CO)cc1`: the composite z-score in [1] is 1.78; in assay [2], 0.757; in assay [3] it was 0.805; in assay [5] it was -0.141; in assay [6] it was -0.677; in assay [7], -0.79. Also, the composite z-score is -0.604 in [8], -0.377 in assay [9] and 0.547 in assay [10]. Further, in [4], the z-score was -0.335 (inactive).
In the case of `CCOC(=O)C1=C[C@@H](c2ccccc2)N(S(=O)(=O)c2ccc(C)cc2)[C@H]1c1ccccc1Cl`, the composite z-score was 1.9 in [1]; 0.379 in assay [2]; -0.229 in assay [3]; 1.29 in assay [5]; 1.29 in [6]; 0.683 in [7]. For the same molecule, the composite z-score in assay [8] is 1.05; in assay [9] it was 0.508; in assay [10], 0.556. The z-score in assay [4] was 0.328 (inactive).
As to `CCOC(=O)C[C@H]1[C@H](OC(=O)Cc2ccc3c(c2)OCO3)[C@@H](NC(=O)Cc2ccc(OC)cc2)c2cc(OCCCO)ccc2N1C(=O)c1ccc2ccccc2n1`, the composite z-score in assay [1] was 0.0382; in assay [2] it was -0.189; in assay [3], -0.265; in assay [5] it was 0.355; in assay [6], 0.415; in assay [7], 0.516. For the same molecule, the composite z-score in assay [8] was -0.114; in assay [9], 0.567; in [10], 0.825. Moreover, in [4], the z-score was -0.95 (inactive).
Take `CCOC(=O)C[C@H]1[C@H](OC(=O)c2cc3ccccc3oc2=O)[C@@H](NC(=O)c2ccc(-c3ccccc3)cc2)c2cc(OCCCO)ccc2N1C(=O)c1ccccc1`: the composite z-score in assay [1] is 1.17; in [2], -0.24; in assay [3] it was -0.466; in [5] it was 1.02; in assay [6], 1.04; in assay [7] it was 0.613. Moreover, the results for the composite z-score in assay [8], in [9] and in [10] were 1.05, 1.22 and 0.479, respectively. The z-score in assay [4] is -1.38 (inactive).
In the case of `C=CCNC(=O)[C@H]1[C@@H]2C(=O)O[C@@H](c3ccccc3)[C@@H](c3ccccc3)N2[C@@H](c2ccc(O)cc2)[C@]12C(=O)N(C(=O)OCCOC)c1ccccc12`, the composite z-score in assay [1] was 1.27; in assay [2] it was -0.689; in [3] it was -0.0623; in [5], 1.24; in assay [6], 0.226; in assay [7], 1.11. Moreover, the composite z-score in assay [8] was 0.552; in assay [9], 0.298; in assay [10] it was 0.204. The z-score in assay [4] is -1.59 (inactive).
Regarding `CC(CO)N1C(=O)[C@@H]2[C@H]3C(=O)OCC=C[C@H]3OC23C=CCN(Cc2ccccc2)C(=O)[C@@H]13` (stereo not given in full), the composite z-score is 0.978 in [1]; -0.321 in assay [2]; 0.247 in assay [3]; -0.49 in assay [5]; -1.23 in [6]; -1.18 in assay [7]. Moreover, the figures for the composite z-score in assay [8], in assay [9] and in assay [10] were -0.578, -0.567 and 0.056, respectively. In addition, the z-score in assay [4] was -1.11 (inactive).
As for `C=CCC(OC(C)=O)[C@@H]1[C@@H](N(Cc2cc3ccccc3o2)C(=O)c2ccc(-c3ccccc3)cc2)c2cc(OCCCO)ccc2N1C(=O)c1ccc2ccccc2c1` (stereo not given in full), the composite z-score is 0.187 in assay [1]; -0.106 in assay [2]; 0.285 in [3]; 0.132 in assay [5]; 0.289 in assay [6]; -0.0546 in assay [7]. Also, the values for the composite z-score in assay [8], in assay [9] and in [10] were 0.674, 0.227 and 1.02, respectively. For the same molecule, in assay [4], the z-score was 0.416 (inactive).
